# Data from the supplement of paper PMC10849652.
# The full data set covers some 7,900 targets. This sample favours those with a hit. About 0.6% of all pairs of compound and target were hits. Values without a mark were called inactive.
# Experiments:
# Assay in all cases: log2 fold change, soluble protein after heating vs DMSO (PISA); higher = thermal stabilisation; K562 cells, 10 uM, 30 min; active = over 0.2 and 3.5 SD of the protein, either way, in both replicates (recomputed)
# [1] = compound: CC1=C(C=C(C=C1)NC(=O)C2=CC(=CC=C2)C(C)(C)C#N)NC3=CC4=C(C=C3)N=CN(C4=O)C
# In short: (§1)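 K562 cells at 2×10^6 cells/mL were exposed to 10 μM compound for 30 min, then aliquots were heated for 3 min across 48°C-58°C, pooled, and extracted in PBS containing 0.5% NP-40 at 4°C. The supernatant after 21,000xg for 90 min was taken as soluble protein and measured by TMTpro 16plex LC-MS/MS with channel sums equalised. Thermal stability is reported relative to control samples, with values from duplicates. Fold changes are given on a log2 scale.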
# [2] = compound: CC1=C(C=C(C=C1)NC(=O)C2=CC(=CC=C2)N(C)C)NC(=O)C3=CC=C(C=C3)O
# In short: as §1
# [3] = compound: CC1=NC(=CC=C1)C2=C(N=C(N2)C(C)(C)C)C3=CC4=NC=CN=C4C=C3
# In short: as §1
# Nexturastat A = compound: CCCCN(Cc1ccc(C(=O)NO)cc1)C(=O)Nc1ccccc1 [Nexturastat A]
# In short: as §1
# vemurafenib = compound: CCCS(=O)(=O)Nc1ccc(F)c(C(=O)c2c[nH]c3ncc(-c4ccc(Cl)cc4)cc23)c1F [vemurafenib]
# In short: as §1
# [4] = compound: CCCc1cc(C)[nH]c(=O)c1CNC(=O)c1cc(-c2ccnc(N3CCN(C)CC3)c2)cc2c1cnn2C(C)C
# In short: as §1
# givinostat = compound: CCN(CC)Cc1ccc2cc(COC(=O)Nc3ccc(C(=O)NO)cc3)ccc2c1 [givinostat]
# In short: as §1
# barasertib = compound: CCN(CCCOc1ccc2c(Nc3cc(CC(=O)Nc4cccc(F)c4)[nH]n3)ncnc2c1)CCOP(=O)(O)O [barasertib]
# In short: as §1
# [5] = compound: CC1=CC=C(C=C1)SC2=C3C=C(SC3=CN=C2)C(=O)N
# In short: as §1
# [6] = compound: CCCS(=O)(=O)Nc1ccc(F)c(C(=O)c2c[nH]c3ncc(Cl)cc23)c1F
# In short: as §1
# UniProt P31323, sequence (P31323 whole entry, looked up): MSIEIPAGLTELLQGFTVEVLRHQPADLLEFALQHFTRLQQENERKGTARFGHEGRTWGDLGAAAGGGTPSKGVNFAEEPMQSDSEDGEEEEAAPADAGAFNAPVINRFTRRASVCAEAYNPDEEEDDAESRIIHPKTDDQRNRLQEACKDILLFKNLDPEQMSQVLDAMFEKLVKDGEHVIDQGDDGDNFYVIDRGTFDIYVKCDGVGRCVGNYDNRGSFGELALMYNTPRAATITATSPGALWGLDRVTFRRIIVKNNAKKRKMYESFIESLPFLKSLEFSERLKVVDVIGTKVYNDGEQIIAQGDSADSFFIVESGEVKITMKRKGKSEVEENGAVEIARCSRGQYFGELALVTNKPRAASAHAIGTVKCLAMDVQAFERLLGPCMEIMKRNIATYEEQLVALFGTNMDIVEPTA
# UniProt Q15126, sequence (Q15126 whole entry, looked up): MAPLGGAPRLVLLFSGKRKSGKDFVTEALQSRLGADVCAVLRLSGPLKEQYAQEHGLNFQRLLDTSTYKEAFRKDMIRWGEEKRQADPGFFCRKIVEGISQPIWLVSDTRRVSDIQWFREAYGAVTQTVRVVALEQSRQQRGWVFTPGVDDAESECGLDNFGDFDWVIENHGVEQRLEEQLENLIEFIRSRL
# UniProt Q9BZL4, sequence (Q9BZL4 whole entry, looked up): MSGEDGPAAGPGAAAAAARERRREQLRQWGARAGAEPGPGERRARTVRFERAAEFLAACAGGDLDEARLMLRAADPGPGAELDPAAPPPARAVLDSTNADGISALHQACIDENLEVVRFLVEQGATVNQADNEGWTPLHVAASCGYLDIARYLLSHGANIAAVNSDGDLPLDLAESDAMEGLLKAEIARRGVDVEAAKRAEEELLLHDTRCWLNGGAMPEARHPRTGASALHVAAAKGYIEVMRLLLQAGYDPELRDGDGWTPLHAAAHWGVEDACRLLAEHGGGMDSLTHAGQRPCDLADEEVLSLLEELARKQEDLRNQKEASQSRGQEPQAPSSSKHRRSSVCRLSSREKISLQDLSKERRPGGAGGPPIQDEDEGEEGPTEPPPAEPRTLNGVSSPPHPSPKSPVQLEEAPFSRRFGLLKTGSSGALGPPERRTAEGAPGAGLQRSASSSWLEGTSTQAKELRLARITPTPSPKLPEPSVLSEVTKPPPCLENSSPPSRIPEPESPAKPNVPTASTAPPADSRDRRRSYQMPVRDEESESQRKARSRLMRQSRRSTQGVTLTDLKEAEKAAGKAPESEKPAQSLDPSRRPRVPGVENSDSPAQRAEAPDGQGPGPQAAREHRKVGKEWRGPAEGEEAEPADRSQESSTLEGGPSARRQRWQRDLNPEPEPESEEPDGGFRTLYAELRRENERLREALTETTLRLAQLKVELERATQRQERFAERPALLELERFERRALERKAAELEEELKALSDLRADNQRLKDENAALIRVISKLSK
# UniProt Q9BZL6, sequence (Q9BZL6 whole entry, looked up): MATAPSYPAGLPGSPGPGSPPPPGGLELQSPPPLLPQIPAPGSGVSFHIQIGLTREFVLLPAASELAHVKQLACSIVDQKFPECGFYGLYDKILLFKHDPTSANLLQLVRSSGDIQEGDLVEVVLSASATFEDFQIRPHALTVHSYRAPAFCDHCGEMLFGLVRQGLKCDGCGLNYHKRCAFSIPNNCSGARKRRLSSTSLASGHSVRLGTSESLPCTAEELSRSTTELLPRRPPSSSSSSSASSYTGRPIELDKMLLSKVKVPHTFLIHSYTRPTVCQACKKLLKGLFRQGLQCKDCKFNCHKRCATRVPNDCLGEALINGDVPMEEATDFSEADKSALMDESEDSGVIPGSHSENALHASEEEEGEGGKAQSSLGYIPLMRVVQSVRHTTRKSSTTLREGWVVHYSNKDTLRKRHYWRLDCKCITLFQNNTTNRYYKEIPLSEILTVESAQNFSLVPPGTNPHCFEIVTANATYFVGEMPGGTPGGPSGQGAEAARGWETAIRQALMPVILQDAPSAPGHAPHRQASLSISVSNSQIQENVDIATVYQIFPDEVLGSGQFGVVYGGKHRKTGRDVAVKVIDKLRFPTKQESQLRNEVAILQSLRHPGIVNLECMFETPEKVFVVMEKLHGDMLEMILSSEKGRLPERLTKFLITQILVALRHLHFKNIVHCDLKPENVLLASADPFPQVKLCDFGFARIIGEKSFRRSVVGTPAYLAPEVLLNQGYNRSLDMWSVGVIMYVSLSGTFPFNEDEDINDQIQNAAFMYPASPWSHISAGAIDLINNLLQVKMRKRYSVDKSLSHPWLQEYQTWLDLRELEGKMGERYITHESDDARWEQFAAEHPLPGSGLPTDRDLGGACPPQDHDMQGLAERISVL
# UniProt Q68D20, sequence (Q68D20 whole entry, looked up): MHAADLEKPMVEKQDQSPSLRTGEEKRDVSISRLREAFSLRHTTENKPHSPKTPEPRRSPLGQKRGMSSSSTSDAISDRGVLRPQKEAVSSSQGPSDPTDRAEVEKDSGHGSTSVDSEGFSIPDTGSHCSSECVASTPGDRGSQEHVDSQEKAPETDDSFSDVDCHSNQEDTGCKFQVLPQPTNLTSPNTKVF
# UniProt Q9UHX1, sequence (Q9UHX1 whole entry, looked up): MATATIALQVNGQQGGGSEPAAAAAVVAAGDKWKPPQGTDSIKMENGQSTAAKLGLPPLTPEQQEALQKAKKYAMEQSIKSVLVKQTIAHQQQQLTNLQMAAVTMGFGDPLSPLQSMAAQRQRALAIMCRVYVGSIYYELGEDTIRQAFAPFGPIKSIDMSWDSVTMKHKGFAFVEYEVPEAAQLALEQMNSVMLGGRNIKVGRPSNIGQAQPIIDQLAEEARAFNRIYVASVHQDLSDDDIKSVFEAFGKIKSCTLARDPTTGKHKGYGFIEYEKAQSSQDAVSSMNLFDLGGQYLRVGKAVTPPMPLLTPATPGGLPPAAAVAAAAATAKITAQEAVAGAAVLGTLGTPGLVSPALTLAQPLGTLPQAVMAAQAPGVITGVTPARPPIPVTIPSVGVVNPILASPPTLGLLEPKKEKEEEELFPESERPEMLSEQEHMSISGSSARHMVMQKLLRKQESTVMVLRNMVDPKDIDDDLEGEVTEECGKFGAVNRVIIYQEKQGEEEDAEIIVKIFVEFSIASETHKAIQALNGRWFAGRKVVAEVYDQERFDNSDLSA
# UniProt Q13362, sequence (Q13362 whole entry, looked up): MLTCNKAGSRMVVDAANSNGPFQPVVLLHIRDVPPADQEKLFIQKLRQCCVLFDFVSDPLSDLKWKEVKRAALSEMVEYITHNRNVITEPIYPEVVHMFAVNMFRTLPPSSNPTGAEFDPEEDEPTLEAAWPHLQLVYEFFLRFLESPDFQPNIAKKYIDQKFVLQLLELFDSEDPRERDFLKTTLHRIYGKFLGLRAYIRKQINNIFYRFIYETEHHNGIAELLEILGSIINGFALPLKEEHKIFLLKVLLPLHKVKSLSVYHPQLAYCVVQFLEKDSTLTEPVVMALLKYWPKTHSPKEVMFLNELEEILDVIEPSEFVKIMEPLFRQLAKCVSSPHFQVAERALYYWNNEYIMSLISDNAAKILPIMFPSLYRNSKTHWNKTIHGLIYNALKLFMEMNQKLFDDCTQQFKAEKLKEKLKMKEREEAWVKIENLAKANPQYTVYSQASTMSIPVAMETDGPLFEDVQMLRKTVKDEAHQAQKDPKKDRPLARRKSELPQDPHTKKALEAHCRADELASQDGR
# UniProt Q08752, sequence (Q08752 whole entry, looked up): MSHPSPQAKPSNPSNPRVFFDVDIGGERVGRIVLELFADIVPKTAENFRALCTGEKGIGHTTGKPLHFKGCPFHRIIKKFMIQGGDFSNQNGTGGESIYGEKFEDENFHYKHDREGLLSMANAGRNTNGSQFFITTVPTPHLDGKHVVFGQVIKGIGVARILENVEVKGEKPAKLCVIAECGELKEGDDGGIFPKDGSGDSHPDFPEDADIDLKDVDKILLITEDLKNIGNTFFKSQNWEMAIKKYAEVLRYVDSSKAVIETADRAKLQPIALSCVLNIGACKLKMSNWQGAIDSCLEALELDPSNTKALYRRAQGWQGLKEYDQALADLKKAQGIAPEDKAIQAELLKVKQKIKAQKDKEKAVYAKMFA
# UniProt Q15111, sequence (Q15111 whole entry, looked up): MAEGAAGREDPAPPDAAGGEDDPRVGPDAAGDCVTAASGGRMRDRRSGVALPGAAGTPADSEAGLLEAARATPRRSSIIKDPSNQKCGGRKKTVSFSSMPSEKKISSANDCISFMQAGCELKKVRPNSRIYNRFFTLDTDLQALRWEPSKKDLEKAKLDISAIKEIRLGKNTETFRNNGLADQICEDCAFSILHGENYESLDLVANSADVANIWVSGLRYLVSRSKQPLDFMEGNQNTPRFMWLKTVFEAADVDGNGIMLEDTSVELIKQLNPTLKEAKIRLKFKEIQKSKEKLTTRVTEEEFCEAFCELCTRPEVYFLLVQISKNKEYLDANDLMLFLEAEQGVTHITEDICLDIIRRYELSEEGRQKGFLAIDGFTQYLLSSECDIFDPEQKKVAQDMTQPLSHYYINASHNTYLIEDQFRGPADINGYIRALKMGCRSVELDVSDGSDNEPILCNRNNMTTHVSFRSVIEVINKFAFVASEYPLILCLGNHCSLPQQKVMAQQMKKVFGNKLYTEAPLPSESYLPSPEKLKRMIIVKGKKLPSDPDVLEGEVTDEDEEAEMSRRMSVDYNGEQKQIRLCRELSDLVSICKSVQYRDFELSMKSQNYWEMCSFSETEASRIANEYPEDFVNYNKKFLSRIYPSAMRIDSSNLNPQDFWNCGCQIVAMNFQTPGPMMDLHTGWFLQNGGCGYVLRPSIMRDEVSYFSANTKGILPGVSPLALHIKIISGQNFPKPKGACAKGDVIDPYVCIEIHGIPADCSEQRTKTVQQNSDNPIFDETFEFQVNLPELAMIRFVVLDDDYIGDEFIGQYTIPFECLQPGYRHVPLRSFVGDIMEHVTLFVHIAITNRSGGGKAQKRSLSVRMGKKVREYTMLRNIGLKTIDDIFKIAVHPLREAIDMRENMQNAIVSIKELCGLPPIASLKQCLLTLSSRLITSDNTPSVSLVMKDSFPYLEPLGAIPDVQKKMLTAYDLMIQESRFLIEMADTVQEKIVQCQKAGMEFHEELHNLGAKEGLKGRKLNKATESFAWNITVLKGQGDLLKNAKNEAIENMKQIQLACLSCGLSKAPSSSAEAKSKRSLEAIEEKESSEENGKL
Target,log2 fold change [1],log2 fold change [2],log2 fold change [3],log2 fold change (Nexturastat A),log2 fold change (vemurafenib),log2 fold change [4],log2 fold change (givinostat),log2 fold change (barasertib),log2 fold change [5],log2 fold change [6]
PRG4 (UniProt Q92954),-0.099,0.034,0.106,-0.007,0.008,-0.069,0.102,-0.023,–,–
PGK2 (UniProt P07205),0.019,0.058,0.05,0.039,-0.084,-0.006,–,-0.046,-0.075,-0.051
PRPF4B (UniProt Q13523),-0.024,0.018,-0.082,0.158,0.052,-0.098,0.082,-0.05,-0.079,0.03
PPID (UniProt Q08752),0.011,-0.047,0.005,0.008,0.097,0.104,0.122,0.057,0.091,0.105
PPP1R12C (UniProt Q9BZL4),-0.048,0.027,–,0.154,-0.023,0.04,0.089,0.112,0.124,0.265
PLCL1 (UniProt Q15111),0.056,-0.061,0.03,0.253,0.068,0.159,0.21,0.205,–,–
PEX13 (UniProt Q92968),0.052,-0.101,-0.02,0.116,-0.033,-0.142,-0.034,0.044,0.033,0.033
PRKD2 isoform 3 (UniProt Q9BZL6),0.296,-0.26,0.028,0.006,0.024,0.083,-0.009,0.093,0.117,0.058
POLR2M (UniProt Q6EEV4),0.091,–,0.046,-0.403,0.017,-0.073,-0.105,-0.055,-0.062,-0.066
PEX5 isoform 4 (UniProt P50542),0.089,-0.018,–,0.145,-0.066,–,0.127,–,–,–
POM121 (UniProt Q96HA1),-0.045,-0.032,-0.074,0.117,-0.039,–,0.119,0.111,-0.056,0.007
PLD3 (UniProt Q8IV08),0.002,0.012,0.018,-0.081,-0.007,-0.028,-0.072,-0.013,0.034,0.019
PRKAR2B (UniProt P31323),0.04,0.017,0.022,0.046,0.033,-0.014,0,0.047,0.038,0.052
PNPLA4 (UniProt P41247),0.418,-0.04,0.273,–,-0.093,-0.277,1.1 (active),0.042,0.409,-0.025
PARP16 isoform 3 (UniProt Q8N5Y8),0.066,–,0,0.022,-0.06,-0.016,0.04,0.032,0.298 (active),0.132
PCNX1 (UniProt Q96RV3),–,–,–,0.106,0.025,-0.035,–,0.026,-0.373,-0.58 (active)
PUF60 isoform 2 (UniProt Q9UHX1),–,0.04,–,–,0.135,0.123,–,0.095,0.199,0.35

Target,log2 fold change [1],log2 fold change [2],log2 fold change [3],log2 fold change (Nexturastat A),log2 fold change (vemurafenib),log2 fold change [4],log2 fold change (givinostat),log2 fold change (barasertib),log2 fold change [5],log2 fold change [6]
PPP2R5B (UniProt Q15173),–,–,–,–,-0.104,-0.013,0.083,0.009,-0.131,0.104
PRR14L (UniProt Q5THK1),–,–,–,–,-0.62 (active),–,–,–,-0.039,-0.038
PRKD2 (UniProt M0R346),-0.011,–,–,0.236,–,–,–,-0.337,–,–
PHRF1 (UniProt Q9P1Y6),–,-0.052,–,–,–,0.146,0.034,–,-0.034,-0.058
PPP1R12B isoform 6 (UniProt O60237),–,–,–,–,–,–,0.252,0.108,–,–
PMVK (UniProt Q15126),0.006,–,–,0.085,-0.041,0.016,-0.068,0.014,–,–
PCBP2 (UniProt F8VRH0),0.419,–,0.172,0.136,-0.235,-0.199,0.04,-0.201,0.019,0.123
PUM1 (UniProt Q14671),–,–,-0.028,–,–,–,0.08,–,–,–
PRKCE (UniProt Q02156),0.041,–,0.048,-0.242,0.077,-0.02,-0.393 (active),0.013,-0.012,0.085
PCBP2 (UniProt F8VZX2),–,-0.14,0.005,–,–,-0.098,0.009,-0.173,–,–
PSMA3 (UniProt H0YJ03),–,0.019,-0.194,–,-0.145,–,–,–,0.019,-0.134
PSMA3 (UniProt G3V4X5),–,-0.046,0.184,–,-0.012,–,–,0.103,-0.117,0.013
PPP2R5C isoform 2 (UniProt Q13362),–,-0.047,0.022,–,–,-0.016,0.048,0.055,–,–
PHLDB1 isoform 2 (UniProt Q86UU1),–,0.01,0.047,0.045,0.031,0.14,-0.012,0.117,0.047,0.016
PDE4DIP (UniProt E9PS60),–,–,0.013,–,-0.214,–,0.016,–,–,–
PIGH (UniProt Q14442),–,0.001,0,0.141,0,-0.069,-0.011,-0.219,0.027,-0.025
PMS2CL (UniProt Q68D20),–,0.089,–,-0.109,–,0.129,–,–,–,–
